The values that follow come from ChEMBL document CHEMBL1157539, “Thousands of chemical starting points for antimalarial lead identification” (Nature, 2010).

As a reminder, the Inhibition is the percentage by which the read-out fell short of the control. The low end stands for a weak effect, the high end for a strong effect.

The assay concerns HepG2. Briefly: GSK_TCMDC: Percent inhibition of human HepG2 cell line. Test compounds present at 10uM. The format is functional.
Compound `Cl.O=S(=O)(Nc1cc2c(cc1O)CCN(C1CCC1)CC2)c1ccc(-c2ccc(F)cc2)cc1` yielded an Inhibition of 16%.

In turn, `CCCSc1nc2c(c(=O)n1Cc1ccco1)C1(CCCCC1)Cc1ccccc1-2` returned an Inhibition of 0%.

`CCCCC(CC)NC(=O)[C@H]1CNCCN1C(=O)CCCc1ccccc1.O=C(O)C(F)(F)F` (some centres not stated): the Inhibition came to 5%.

In turn, `Cc1cn(CC(=O)Nc2cccc(-c3cccc(-c4nc5cc(C(F)(F)F)ccc5[nH]4)c3)c2)c(=O)[nH]c1=O` had an Inhibition of 15%.

The compound `S=C(NCCCCCN1CCC(c2c[nH]c3ccccc23)CC1)Nc1cc(Cl)cc(Cl)c1` returned an Inhibition of 25%.

As for `CCNC(=O)Nc1cccc(-c2cccc(-c3nc4cccc(C)c4[nH]3)c2)c1`, the Inhibition stood at 7%.

Regarding `CN1C(C)(C)CC(NC(=O)c2ccc(-c3nc4cc(Cl)ccc4[nH]3)cc2)CC1(C)C`, the Inhibition worked out at 23%.

In the case of `Cl.c1ccc(-c2ccc3c(Nc4ccc5[nH]ccc5c4)ccnc3c2)nc1`, the Inhibition was found to be 11%.

As for `COc1ccc(C2CCN(CCCCNC(=O)c3ccc(NC(=O)c4ccc(Cl)cc4)cc3)CC2)cc1Cl`, the Inhibition came out at 28%.

`COc1ccccc1C(C)NCC(=O)Nc1cc(C(F)(F)F)ccc1Cl` (configuration not stated) returned an Inhibition of 4%.

`Cl.O=C1CSc2ccc(CNC3CCN(CCc4c(Cl)cnc5ccc(Cl)cc45)CC3)nc2N1` came in with an Inhibition of 25%.

On to `COC1CCC(C(=O)Nc2ccc(-c3cccc(-c4nc5cccc(C)c5[nH]4)c3)cc2)CC1` (configuration not stated), for which the Inhibition worked out at 89%.

On to `OC(CNCc1ccccc1OCc1ccccc1)c1cccc(I)c1` (configuration not stated), for which the Inhibition was found to be 2%.

`Cc1ccc(NCc2cccc(F)c2)cc1S(=O)(=O)N[C@@H]1CCN(C#N)C1`: the Inhibition is 13%.

Compound `Cn1nc(-c2ccc(NC(=O)Nc3cc(C(F)(F)F)ccc3F)cc2)c2cnc(NCCc3c[nH]cn3)nc21.O=C(O)C(F)(F)F` returned an Inhibition of 15%.

The compound `Cc1cccc2nc(-c3cccc(-c4cccc(C(=O)NCCc5cn(C)cn5)c4)c3)[nH]c12` registered an Inhibition of 12%.

Take `CCNc1cc(C(=O)N[C@@H](Cc2ccccc2)[C@H](O)CNCCc2cccc3ccccc23)cc(N2CCCC2=O)c1.O=CO`: the Inhibition is listed as 12%.

Consider `COc1ccc(CNCCCCCCNCc2ccc(OC)c3ccccc23)c2ccccc12.Cl`, for which the Inhibition amounted to 100%.

`CC(C)CCN1C(=O)C(NC(=O)Oc2ccccc2)C(=O)N(CC23CC4CC(CC(C4)C2)C3)c2ccccc21` (configuration not stated) registered an Inhibition of 3%.

Compound `CC(C)CNC(=S)N1CCCN(c2nc3ccc(Cl)cc3s2)CC1` came in with an Inhibition of 28%.

With `Cc1cc(C(=O)Nc2nc(-c3ccccn3)nc3ccsc23)no1`, the Inhibition was 44%.

`C=CCOC(=O)N1CCC(CNCc2cccc(-c3ccc(-c4nc5cc(C(F)(F)F)ccc5[nH]4)cc3)c2)C1.O=C(O)C(F)(F)F` (configuration not stated): the Inhibition came out at 28%.

The compound `C=C[C@H]1CN2CC[C@H]1C[C@H]2[C@H](O)c1ccnc2ccc(OC)cc12.O.O=S(=O)(O)O` came in with an Inhibition of 0%.

Regarding `CCCc1cc(NC2CCN(C)CC2)nc(Nc2cccc(OC)c2)n1`, the Inhibition is on record as 31%.

For `Br.CCCCC(NCC)c1ccc(OCCOc2ccc(C(CCCC)NCC)cc2)cc1` (configuration not stated), the Inhibition is reported as 100%.

In turn, `O=C(Nc1cccc(CN2CCCN(Cc3cccc(Cl)c3)CC2)c1)c1ccc(Br)cc1.O=C(O)C(F)(F)F` registered an Inhibition of 38%.

Regarding `Cc1nc2nc(N)nc(N)c2c(C)c1Cc1cccs1.Cl`, the Inhibition was determined as 66%.
